Measurements as given in PubChem BioAssay (NCI).
About 83,000 compounds went through this panel and 20% of them were active in at least one assay; those are over-represented in the sample as a whole.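 How to read the values: 0–100, growth inhibition (40 = 60% inhibited); 0, no net growth; -100 to 0, cell death (-40 = 40% of starting cells died; -100 = all dead).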 Unmarked numbers belong to inactive results. Calls of active or inactive are those of the source. The calls were made as follows: active = growth percent below 10; inactive = the rest.

The molecules below were run on HL-60(TB) leukemia (assay: NCI-60 one-dose screen, 48 h (100 = growth as untreated, 0 = no growth, -100 = all killed)). Details: 10 µM unless noted.
For `O=C(N/N=C/c1ccc([N+](=O)[O-])cc1)c1ccc(Br)o1`, the growth was 123%. For `CC(C)=CC(=O)N[C@@H]1CC2CCC3C(CC[C@@]4(C)C3CC[C@@H]4C(C)N(C)C)[C@@]2(C)C[C@@H]1O` (stereo not given in full), the growth was -63.8% (active). In the case of `CCN1C(=O)C2(Nc3ccccc3S2)c2cc(C)ccc21` (stereo not given), the growth was 118%. `COc1ccc(-c2[nH]c(=S)n(C(CC3(C)NCC(=O)N3n3c(-c4ccccc4)cc(C)nc3=S)c3ccc(OC)cc3)c(=O)c2Br)cc1` (stereo not given) was tested, and the growth was 59.6%. `O=C1C(c2c[nH]c3ccccc23)=C(c2coc3cc(Br)ccc23)C(=O)N1O` was tested, and the growth was 103%. In the case of `NS(=O)(=O)c1ccc(CCn2c(SCC(=O)N/N=C/c3cccnc3)nc3ccccc3c2=O)cc1`, the growth was 80.4%. With `O=C(c1cccs1)c1ccccc1Cc1ccccc1` the growth was 98.8%. In the case of `S=C(N/N=C/c1ccccn1)Nc1ccccn1`, the growth was -13.7% (active). Work on `N#Cc1c2c([nH]c(=O)c1C(N)=O)CCCCC2` yielded a growth of 104%. For `CCN=c1cc2sc3cc(NCC)c(C)cc3nc-2cc1C`, the growth was 2.7% (active). In the case of `C[N+](C)(CCOC(c1ccccc1)c1ccccc1)CC(=O)OCc1ccccc1`, the growth was 100%. In the case of `COc1ccc(C(=O)/C=C/c2ccc(N3CCCCC3)cc2)cc1OC`, the growth was 78.9%. In the case of `Cc1cc2c(c(C)c1Cl)C(=O)/C(=C/c1ccc(O)c(O)c1)O2`, the growth was 108%. In the case of `COc1ccc(-c2nnc(SCC(=O)Nc3ccc(/C(C)=N\O)cc3)n2-c2ccccc2)cc1OC`, the growth was 77.3%. `COc1cc2c(cc1[N+](=O)[O-])-c1ccc([N+](=O)[O-])cc1/C2=N\O` gave a growth of 89.5%. In the case of `COC1C(O)CC(OC2CC(OC3CC(O[C@@H]4C(=O)c5c(cc6cc(OC7CC(OC8CC(O)C(O)C(C)O8)C(O)C(C)O7)c(C)c(O)c6c5O)CC4[C@H](OC)C(=O)C(C)=O)OC(C)C3O)OC(C)C2O)OC1C` (stereo not given in full), the growth was -18.6% (active). With `CC1(C)N=C(N)N=C(N)N1c1ccc(CCCCc2ccccc2)c(Cl)c1` the growth was -25.5% (active). `Cn1cc(-c2nn3cc(-c4ccccc4)nc3s2)c2ccccc21` gave a growth of 84.8%. For `CCN(CC)CCOc1nc2c3ccc(Cl)cc3nn2c2ccccc12`, the growth was 19.5%. For `C=C(C)[C@@H]1CC[C@]2(C)[C@H](CC=C3[C@@H]4CC(C)(C)CC[C@]4(C=O)CC[C@]32C)[C@@]1(C)CCCN`, the growth was -3.43% (active). `CC1Cc2ccccc2N1NC(=O)c1ccc(Cl)c(S(N)(=O)=O)c1` (stereo not given) was tested, and the growth was 92.3%. `CCn1c(C)nc2cc(C(N)=O)ccc21` showed a growth of 79.7%. Molecule `C=CC(=O)N1CCN(c2cccc(Oc3nccc(Nc4nnc(-c5ccc(Br)cc5)s4)n3)c2)CC1` has a growth of 51.1%. With `Cn1cc(-c2noc(-c3cn(C)c4ncc(Br)cc34)n2)c2cc(Cl)ccc21` the growth was 102%. For `Fc1ccc(Nc2ncnc3ccc(-c4cn[nH]c4)cc23)cc1Cl`, the growth was 83.7%. Work on `O=C1/C(=C/c2ccccc2O)C(=S)SN1Cc1ccco1` yielded a growth of 92%. In the case of `COc1cc(OC)c2cc(C(=O)O)c(=O)oc2c1`, the growth was 66%. For `O=S(=O)(Nc1cc(Sc2cccc3cccnc23)c(O)c2ccccc12)c1ccccc1`, the growth was -21% (active). With `CCSc1oc(C)nc1[P+](c1ccccc1)(c1ccccc1)c1ccccc1` the growth was 7.21% (active). `Cc1ccc(-c2ccc(/C=C(\C#N)c3nc(-c4ccco4)cs3)o2)cc1` was tested, and the growth was 101%. `COc1ccc2nc(-c3ccc(-n4cncc4-c4ccc(OC)c(N)c4)cc3)sc2c1` was tested, and the growth was 80.7%. For `COc1ccc(C(=O)c2cc(OC)c(OC)c(OC)c2)cc1OC(=O)C(Cl)(Cl)Cl`, the growth was -45.3% (active). `COC(=O)[C@]12CCC(C)(C)C[C@H]1[C@H]1/C(=N/OCCc3nn[nH]n3)C[C@@H]3[C@@]4(C)CC[C@H](OC(C)=O)C(C)(C)[C@@H]4CC[C@@]3(C)[C@]1(C)CC2` was tested, and the growth was 10.4%. `COc1cc(-c2nc3ccccc3[nH]2)ccc1OCc1nnc(-c2ccc(Br)cc2)o1` showed a growth of 84.2%. With `O=C(CCCCCCN1CC(=O)N2[C@H](c3ccc(Cl)cc3)c3[nH]c4ccccc4c3C[C@@H]2C1=O)NO` the growth was 1.54% (active). For `C=CCN1C(=O)[C@]2(SC1=S)[C@H](c1cccc(Cl)c1)CN(C)[C@]21C(=O)NC2C=CC(Cl)=C[C@H]21` (stereo not given in full), the growth was -39.8% (active). For `Cn1cc(-c2nc(-c3c[nH]c4c(Cl)nccc34)cs2)c2ccccc21`, the growth was 83.3%. In the case of `COC(=O)[C@]12CC[C@@H](C)[C@H](C)[C@@H]1C1=CC[C@@H]3[C@@]4(C)C[C@@H](OC(C)=O)[C@H](O)[C@@](C)(COC(C)=O)[C@@H]4[C@H](O)C[C@@]3(C)[C@]1(C)CC2`, the growth was -41.6% (active). Work on `CC[C@]12C=CCN3CC[C@@]4(c5ccc(OC)cc5N(C)[C@H]4[C@@](O)(C(=O)OC)[C@@H]1OC(=O)CCCN1CCOCC1)[C@@H]32` yielded a growth of 97.5%. With `Cn1cc(-c2csc(-c3cn(CCCN4CCCCC4)c4ccccc34)n2)c2cccnc21` the growth was -65.2% (active).
